In the supplement of paper PMC10849652:
The full data set covers some 7,900 targets. This sample favours those with a hit. About 0.6% of all pairs of compound and target were hits.

compound: CCCc1cc(C)[nH]c(=O)c1CNC(=O)c1cc(-c2ccnc(N3CCN(C)CC3)c2)cc2c1cnn2C(C)C; assay: log2 fold change, soluble protein after heating vs DMSO (PISA); higher = thermal stabilisation; K562 cells, 10 uM, 30 min; active = over 0.2 and 3.5 SD of the protein, either way, in both replicates (recomputed)
Summary of the method: (§1)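 For each measurement, 10 μM compound was applied for 30 min to K562 cells at 2×10^6 cells/mL. Aliquots were heated for 3 min across 48°C-58°C, pooled, and extracted in PBS with 0.5% NP-40 at 4°C; the supernatant after 21,000xg for 90 min was soluble protein. This was quantified by TMTpro 16plex LC-MS/MS with channel sums equalised, and thermal stability was reported relative to control samples from duplicates, on a log2 fold-change scale.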

UniProt O95747, sequence (O95747 whole entry, looked up): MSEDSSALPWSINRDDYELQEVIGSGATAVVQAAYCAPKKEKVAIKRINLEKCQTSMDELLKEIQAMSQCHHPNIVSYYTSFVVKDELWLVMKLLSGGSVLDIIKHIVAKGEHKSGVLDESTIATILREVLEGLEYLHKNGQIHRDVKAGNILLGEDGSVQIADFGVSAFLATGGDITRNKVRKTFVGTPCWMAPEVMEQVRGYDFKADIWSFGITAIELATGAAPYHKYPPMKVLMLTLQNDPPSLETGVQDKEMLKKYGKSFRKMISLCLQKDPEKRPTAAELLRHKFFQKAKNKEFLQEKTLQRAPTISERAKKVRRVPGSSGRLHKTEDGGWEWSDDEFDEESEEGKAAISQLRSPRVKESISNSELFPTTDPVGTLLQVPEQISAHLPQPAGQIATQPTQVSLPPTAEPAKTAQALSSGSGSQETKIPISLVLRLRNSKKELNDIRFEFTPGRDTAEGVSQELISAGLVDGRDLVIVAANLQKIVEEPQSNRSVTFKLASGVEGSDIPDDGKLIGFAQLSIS
UniProt Q16795, sequence (Q16795 whole entry, looked up): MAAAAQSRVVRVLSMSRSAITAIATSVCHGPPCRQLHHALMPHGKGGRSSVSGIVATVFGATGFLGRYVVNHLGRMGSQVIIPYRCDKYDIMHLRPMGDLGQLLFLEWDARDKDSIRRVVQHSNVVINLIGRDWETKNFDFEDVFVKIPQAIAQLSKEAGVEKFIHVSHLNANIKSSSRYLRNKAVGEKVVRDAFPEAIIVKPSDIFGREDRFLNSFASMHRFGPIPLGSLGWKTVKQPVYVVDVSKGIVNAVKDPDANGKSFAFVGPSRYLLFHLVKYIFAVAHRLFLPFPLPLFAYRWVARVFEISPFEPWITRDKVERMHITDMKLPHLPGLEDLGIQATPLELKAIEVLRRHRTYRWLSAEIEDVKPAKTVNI
UniProt Q9BZF1, sequence (Q9BZF1 whole entry, looked up): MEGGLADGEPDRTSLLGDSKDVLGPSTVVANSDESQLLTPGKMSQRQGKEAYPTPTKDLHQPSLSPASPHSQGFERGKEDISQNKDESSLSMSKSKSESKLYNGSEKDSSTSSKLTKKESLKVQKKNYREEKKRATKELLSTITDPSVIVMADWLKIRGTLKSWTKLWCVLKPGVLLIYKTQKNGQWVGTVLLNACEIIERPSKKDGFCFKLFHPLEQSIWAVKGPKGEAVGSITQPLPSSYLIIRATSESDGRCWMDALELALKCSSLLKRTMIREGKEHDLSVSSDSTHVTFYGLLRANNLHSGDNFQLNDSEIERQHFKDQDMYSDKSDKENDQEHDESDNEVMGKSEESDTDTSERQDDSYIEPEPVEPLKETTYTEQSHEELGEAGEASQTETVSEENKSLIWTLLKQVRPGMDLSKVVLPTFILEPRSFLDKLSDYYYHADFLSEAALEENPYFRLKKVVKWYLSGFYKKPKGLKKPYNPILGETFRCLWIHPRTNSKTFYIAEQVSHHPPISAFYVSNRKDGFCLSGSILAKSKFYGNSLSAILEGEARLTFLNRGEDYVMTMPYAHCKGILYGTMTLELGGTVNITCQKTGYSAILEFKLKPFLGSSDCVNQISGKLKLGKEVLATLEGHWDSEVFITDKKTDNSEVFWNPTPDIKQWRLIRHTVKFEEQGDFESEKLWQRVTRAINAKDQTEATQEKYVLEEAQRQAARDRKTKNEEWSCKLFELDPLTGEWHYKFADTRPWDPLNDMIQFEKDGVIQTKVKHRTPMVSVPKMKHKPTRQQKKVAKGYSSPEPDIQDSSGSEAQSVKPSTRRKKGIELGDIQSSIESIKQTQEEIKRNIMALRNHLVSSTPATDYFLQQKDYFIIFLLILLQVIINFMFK
UniProt P19338, sequence (P19338 whole entry, looked up): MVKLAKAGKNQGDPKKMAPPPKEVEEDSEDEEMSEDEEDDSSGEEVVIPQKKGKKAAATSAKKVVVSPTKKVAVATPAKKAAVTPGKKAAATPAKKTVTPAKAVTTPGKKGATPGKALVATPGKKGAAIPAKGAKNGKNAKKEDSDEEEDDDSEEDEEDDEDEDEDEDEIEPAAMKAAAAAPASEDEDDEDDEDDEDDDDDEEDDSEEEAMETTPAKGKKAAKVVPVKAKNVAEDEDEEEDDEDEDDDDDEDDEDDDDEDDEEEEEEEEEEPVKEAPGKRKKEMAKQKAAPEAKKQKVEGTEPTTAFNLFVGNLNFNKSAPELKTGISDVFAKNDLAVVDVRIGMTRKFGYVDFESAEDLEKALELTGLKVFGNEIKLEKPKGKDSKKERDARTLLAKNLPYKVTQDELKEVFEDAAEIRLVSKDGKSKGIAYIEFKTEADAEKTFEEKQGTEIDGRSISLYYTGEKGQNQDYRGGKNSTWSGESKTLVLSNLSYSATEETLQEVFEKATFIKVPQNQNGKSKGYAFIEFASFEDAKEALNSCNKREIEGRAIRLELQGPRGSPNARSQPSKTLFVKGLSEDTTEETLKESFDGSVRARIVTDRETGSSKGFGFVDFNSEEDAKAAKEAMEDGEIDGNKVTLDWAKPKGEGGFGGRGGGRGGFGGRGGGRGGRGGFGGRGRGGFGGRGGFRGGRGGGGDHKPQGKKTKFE
UniProt Q12986, sequence (Q12986 whole entry, looked up): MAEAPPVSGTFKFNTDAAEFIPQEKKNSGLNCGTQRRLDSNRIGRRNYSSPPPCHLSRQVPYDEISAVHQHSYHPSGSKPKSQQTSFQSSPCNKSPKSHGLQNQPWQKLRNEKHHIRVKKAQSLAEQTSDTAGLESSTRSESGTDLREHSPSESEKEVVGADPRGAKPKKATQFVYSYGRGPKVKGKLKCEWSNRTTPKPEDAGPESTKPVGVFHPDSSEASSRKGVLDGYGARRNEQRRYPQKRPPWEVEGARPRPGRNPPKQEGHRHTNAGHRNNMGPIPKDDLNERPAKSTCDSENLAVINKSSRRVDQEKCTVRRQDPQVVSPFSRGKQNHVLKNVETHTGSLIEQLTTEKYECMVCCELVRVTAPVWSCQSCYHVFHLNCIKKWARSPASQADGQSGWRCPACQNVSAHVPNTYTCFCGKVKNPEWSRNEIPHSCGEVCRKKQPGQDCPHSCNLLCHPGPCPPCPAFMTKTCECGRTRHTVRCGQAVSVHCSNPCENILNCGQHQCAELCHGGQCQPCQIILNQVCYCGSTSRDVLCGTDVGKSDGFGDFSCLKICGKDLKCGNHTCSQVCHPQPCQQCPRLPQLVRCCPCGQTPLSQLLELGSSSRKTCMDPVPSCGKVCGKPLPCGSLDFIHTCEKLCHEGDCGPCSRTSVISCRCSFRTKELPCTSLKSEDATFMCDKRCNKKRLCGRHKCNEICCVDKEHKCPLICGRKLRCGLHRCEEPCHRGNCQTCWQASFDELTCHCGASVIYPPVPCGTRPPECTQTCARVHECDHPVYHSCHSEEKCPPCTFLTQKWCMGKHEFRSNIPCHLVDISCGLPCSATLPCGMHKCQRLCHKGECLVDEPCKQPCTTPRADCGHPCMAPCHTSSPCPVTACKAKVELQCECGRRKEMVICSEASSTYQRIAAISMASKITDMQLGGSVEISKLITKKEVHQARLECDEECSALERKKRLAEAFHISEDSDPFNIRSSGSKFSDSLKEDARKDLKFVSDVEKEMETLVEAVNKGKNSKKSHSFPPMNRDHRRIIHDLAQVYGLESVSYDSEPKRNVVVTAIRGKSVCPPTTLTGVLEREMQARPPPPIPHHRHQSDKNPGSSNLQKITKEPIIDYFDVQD
UniProt Q9ULX3, sequence (Q9ULX3 whole entry, looked up): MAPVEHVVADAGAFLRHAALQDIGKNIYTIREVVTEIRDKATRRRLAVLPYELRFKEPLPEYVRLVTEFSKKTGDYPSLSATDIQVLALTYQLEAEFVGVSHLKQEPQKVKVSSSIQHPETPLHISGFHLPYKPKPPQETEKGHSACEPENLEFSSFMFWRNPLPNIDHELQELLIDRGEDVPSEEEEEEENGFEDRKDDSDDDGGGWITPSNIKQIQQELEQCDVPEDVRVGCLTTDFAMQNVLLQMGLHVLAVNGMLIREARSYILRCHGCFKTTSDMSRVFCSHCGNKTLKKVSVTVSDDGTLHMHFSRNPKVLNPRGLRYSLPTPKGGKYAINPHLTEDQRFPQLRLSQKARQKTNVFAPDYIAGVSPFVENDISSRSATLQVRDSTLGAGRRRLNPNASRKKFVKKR
UniProt Q99747, sequence (Q99747 whole entry, looked up): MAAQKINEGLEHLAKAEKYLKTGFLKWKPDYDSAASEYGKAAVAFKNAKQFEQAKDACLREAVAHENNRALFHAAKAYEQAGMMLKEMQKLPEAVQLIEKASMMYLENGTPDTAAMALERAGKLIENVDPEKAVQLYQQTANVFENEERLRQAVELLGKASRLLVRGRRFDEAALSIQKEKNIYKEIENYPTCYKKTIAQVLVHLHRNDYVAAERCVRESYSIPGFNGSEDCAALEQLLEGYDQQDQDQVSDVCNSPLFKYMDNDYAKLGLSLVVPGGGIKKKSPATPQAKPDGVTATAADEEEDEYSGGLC
UniProt Q9BSU3, sequence (Q9BSU3 whole entry, looked up): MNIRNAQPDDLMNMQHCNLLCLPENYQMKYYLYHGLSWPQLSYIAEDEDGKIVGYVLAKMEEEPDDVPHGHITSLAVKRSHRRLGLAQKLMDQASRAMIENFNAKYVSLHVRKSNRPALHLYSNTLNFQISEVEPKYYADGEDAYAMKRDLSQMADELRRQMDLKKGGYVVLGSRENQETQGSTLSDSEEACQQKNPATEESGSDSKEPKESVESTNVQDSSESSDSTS
UniProt P84157, sequence (P84157 whole entry, looked up): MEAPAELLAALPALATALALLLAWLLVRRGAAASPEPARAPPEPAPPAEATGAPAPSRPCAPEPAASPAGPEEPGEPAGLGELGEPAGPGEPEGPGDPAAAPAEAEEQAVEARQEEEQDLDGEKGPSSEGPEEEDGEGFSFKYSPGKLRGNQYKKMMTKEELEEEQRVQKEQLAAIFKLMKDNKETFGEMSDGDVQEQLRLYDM
UniProt O00217, sequence (O00217 whole entry, looked up): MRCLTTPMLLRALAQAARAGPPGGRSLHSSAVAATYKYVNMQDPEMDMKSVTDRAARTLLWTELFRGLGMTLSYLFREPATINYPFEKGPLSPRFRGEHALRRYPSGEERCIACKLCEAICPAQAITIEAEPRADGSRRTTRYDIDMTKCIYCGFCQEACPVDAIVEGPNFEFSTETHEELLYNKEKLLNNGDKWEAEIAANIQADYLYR

log2 fold change, inactive:
NDUFA6 (UniProt P56556) -0.064
MORF4L2 (UniProt Q15014) 0.038
NOL7 (UniProt Q9UMY1) 0.088
NELFA (UniProt Q9H3P2) 0.024
NHLRC2 (UniProt Q8NBF2) -0.076
MRPS25 (UniProt P82663) -0.082
MINK1 (UniProt Q8N4C8) 0.003
OSBPL8 (UniProt Q9BZF1) 0.309
NDUFA9 (UniProt Q16795) -0.044
NTMT1 (UniProt Q9BV86) -0.073
NFATC3 (UniProt Q12968) 0.116
NAA11 (UniProt Q9BSU3) 0.047
NUDT1 (UniProt P36639) -0.026
MRPS18B (UniProt Q9Y676) -0.081
NOP56 (UniProt O00567) 0.003
MRPS15 (UniProt P82914) 0.023
MXRA7 (UniProt P84157) -0.078
NPC1 (UniProt O15118) -0.028
NUCKS1 (UniProt Q9H1E3) -0.076
NCAPG (UniProt Q9BPX3) 0.064
NDUFB7 (UniProt P17568) -0.124
NACC1 (UniProt Q96RE7) 0.025
NDUFS8 (UniProt O00217) -0.092
NCL (UniProt P19338) 0.145
NOB1 (UniProt Q9ULX3) 0.182
NDUFA12 (UniProt Q9UI09) -0.044
NBN (UniProt O60934) 0.04
NIBAN1 (UniProt Q9BZQ8) 0.039
OXSR1 (UniProt O95747) 0.007
NFYC (UniProt Q13952) -0.031
NAPG (UniProt Q99747) 0.045
NUP210 (UniProt Q8TEM1) -0.05
MRPS24 (UniProt Q96EL2) -0.016
NMT1 (UniProt P30419) 0.023
NUP205 (UniProt Q92621) -0.016
MRPL46 (UniProt Q9H2W6) 0.009
MON1B (UniProt Q7L1V2) -0.036
NFX1 (UniProt Q12986) 0.17
MRPS16 (UniProt Q9Y3D3) 0.032

compound: CCN(CC)Cc1ccc2cc(COC(=O)Nc3ccc(C(=O)NO)cc3)ccc2c1 [givinostat]; assay: as above
Summary of the method: as §1

log2 fold change, active:
NDUFB7 (UniProt P17568) -0.367
NMT1 (UniProt P30419) -0.284

log2 fold change, inactive:
NDUFA6 (UniProt P56556) 0.047
MORF4L2 (UniProt Q15014) -0.007
NOL7 (UniProt Q9UMY1) 0.031
NELFA (UniProt Q9H3P2) 0.079
NHLRC2 (UniProt Q8NBF2) -0.006
MRPS25 (UniProt P82663) 0.049
MINK1 (UniProt Q8N4C8) -0.007
OSBPL8 (UniProt Q9BZF1) -0.03
NDUFA9 (UniProt Q16795) 0.041
NTMT1 (UniProt Q9BV86) -0.066
NFATC3 (UniProt Q12968) 0.088
NAA11 (UniProt Q9BSU3) 0
NUDT1 (UniProt P36639) -0.042
MRPS18B (UniProt Q9Y676) 0.075
NOP56 (UniProt O00567) 0.096
MRPS15 (UniProt P82914) 0.027
MXRA7 (UniProt P84157) 0.011
NPC1 (UniProt O15118) -0.051
NUCKS1 (UniProt Q9H1E3) -0.004
NCAPG (UniProt Q9BPX3) 0.081
NACC1 (UniProt Q96RE7) 0.208
NDUFS8 (UniProt O00217) -0.014
NCL (UniProt P19338) 0.085
NOB1 (UniProt Q9ULX3) 0.055
NDUFA12 (UniProt Q9UI09) 0.114
NBN (UniProt O60934) 0.054
NIBAN1 (UniProt Q9BZQ8) 0.05
OXSR1 (UniProt O95747) 0.055
NFYC (UniProt Q13952) 0.001
NAPG (UniProt Q99747) 0.123
NUP210 (UniProt Q8TEM1) -0.017
MRPS24 (UniProt Q96EL2) -0.035
NUP205 (UniProt Q92621) 0.076
MRPL46 (UniProt Q9H2W6) -0.003
MON1B (UniProt Q7L1V2) 0.024
NFX1 (UniProt Q12986) 0
MRPS16 (UniProt Q9Y3D3) 0.031
